Experimental data from PubChem BioAssay AID1159580 (chemical genetic matrix, 2015).
Where “and” joins values, the source holds several entries; their conditions need not be identical. Equal entries are not always repeated. The campaign covered roughly 5,500 compounds. About 2,000 (36%) were called active. Roughly 18% stayed inconclusive and do not appear here. Rule as the data show it: active = normalized growth mostly below about 0.91 (no sharp cut-off); inconclusive = no clear call, values can overlap the other calls; inactive = mostly above about 0.92. The list shows a part of the results.

Assay: chemical genetic growth profiling, strain panel (AID 1159580);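 also: tested at 20 µM; growth read once vehicle control cultures reached saturation at 30 °C; 1 = growth at the plate median or of vehicle wells; lower values mean less growth of the strain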
Details: S. cerevisiae deletion strains, growth OD

Measured: normalized growth

NCC(CC(=O)O)c1ccc(Cl)cc1 (configuration not stated)
inactive: locus YAL013W, strain DEP1, stronger effect = lower value 1.02 | locus YAL021C, strain ccr4, stronger effect = lower value 0.99 | locus YAL026C, strain drs2, stronger effect = lower value 0.997 | locus YAL030W, strain snc1, stronger effect = lower value 1 | locus YAL040C, strain CLN3, stronger effect = lower value 1.03 | locus YBL061C, strain skt5, stronger effect = lower value 1 | locus YBR009C, strain hhf1, stronger effect = lower value 0.968 | locus YBR021W, strain FUR4, stronger effect = lower value 1.04 | locus YBR023C, strain chs3, stronger effect = lower value 0.997 | locus YBR171W, strain sec66, stronger effect = lower value 1.01 | locus YBR229C, strain ROT2, stronger effect = lower value 1.01 | locus YBR231C, strain swc5, stronger effect = lower value 1.01 | locus YBR279W, strain paf1, stronger effect = lower value 0.994 | locus YCL011C, strain gbp2, stronger effect = lower value 0.992 | locus YCL016C, strain dcc1, stronger effect = lower value 0.976 | locus YCL029C, strain bik1, stronger effect = lower value 0.993 | locus YCL061C, strain MRC1 (second series), stronger effect = lower value 0.981 | locus YCL069W, strain vba3, stronger effect = lower value 0.994 | locus YCR088W, strain abp1, stronger effect = lower value 1 | locus YDL005C, strain med2, stronger effect = lower value 1 | locus YDL035C, strain GPR1, stronger effect = lower value 1.05 | locus YDL040C, strain nat1, stronger effect = lower value 0.995 | locus YDL074C, strain BRE1, stronger effect = lower value 1.03 | locus YDL101C, strain DUN1, stronger effect = lower value 1.01 | locus YDL185W, strain tfp1, stronger effect = lower value 0.993 | locus YDL192W, strain arf1, stronger effect = lower value 0.991 | locus YDR001C, strain nth1, stronger effect = lower value 0.995 | locus YDR069C, strain doa4, stronger effect = lower value 1.02 | locus YDR101C, strain arx1, stronger effect = lower value 0.979 | locus YDR137W, strain rgp1, stronger effect = lower value 0.98 | locus YDR150W, strain NUM1, stronger effect = lower value 1.01 | locus YDR159W, strain sac3, stronger effect = lower value 0.945 | locus YDR162C, strain NBP2, stronger effect = lower value 1.04 | locus YDR195W, strain ref2 0.995 | locus YDR297W, strain sur2, stronger effect = lower value 1.01 | locus YDR318W, strain mcm21, stronger effect = lower value 0.993 | locus YDR334W, strain swr1, stronger effect = lower value 1 | locus YDR335W, strain msn5, stronger effect = lower value 1 | locus YDR388W, stronger effect = lower value 0.99 | locus YDR392W, strain spt3, stronger effect = lower value 0.928 | locus YDR502C, strain sam2, stronger effect = lower value 0.991 | locus YEL003W, strain gim4, stronger effect = lower value 0.996 | locus YEL037C, strain rad23, stronger effect = lower value 0.998 | locus YEL061C, strain CIN8 (second series), stronger effect = lower value 1.01 | locus YEL061C, strain CIN8, stronger effect = lower value 1.01 | locus YER002W, strain NOP16, stronger effect = lower value 0.992 | locus YER015W, strain faa2, stronger effect = lower value 1 | locus YER016W, strain bim1, stronger effect = lower value 0.975 | locus YER110C, stronger effect = lower value 0.978 | locus YER111C, strain swi4, stronger effect = lower value 0.989 | locus YER155C, strain BEM2 (second series), stronger effect = lower value 1.02 | locus YER155C, strain BEM2, stronger effect = lower value 1.02 | locus YER167W, strain BCK2, stronger effect = lower value 1.02 | locus YFR010W, strain ubp6, stronger effect = lower value 1.01 | locus YGL078C, strain dbp3, stronger effect = lower value 0.984 | locus YGL086W, strain mad1, stronger effect = lower value 0.988 | locus YGL167C, strain pmr1, stronger effect = lower value 0.99 | locus YGL173C, strain kem1, stronger effect = lower value 1 | locus YGL227W, strain vid30, stronger effect = lower value 1 | locus YGL240W, strain doc1, stronger effect = lower value 1.03 | locus YGL248W, strain PDE1, stronger effect = lower value 1.02 | locus YGL253W, strain hxk2, stronger effect = lower value 0.966 | locus YGR078C, strain PAC10, stronger effect = lower value 1.01 | locus YGR135W, strain pre9, stronger effect = lower value 0.987 | locus YGR229C, strain SMI1, stronger effect = lower value 0.955 | locus YGR252W, strain gcn5, stronger effect = lower value 0.966 | locus YHR013C, strain ard1, stronger effect = lower value 0.982 | locus YHR027C, strain rpn1, stronger effect = lower value 0.98 | locus YHR030C, strain SLT2, stronger effect = lower value 1.01 and 1.05 | locus YHR079C, strain IRE1 (second series), stronger effect = lower value 0.984 | locus YHR079C, strain IRE1, stronger effect = lower value 1.06 | locus YHR094C, strain hxt1, stronger effect = lower value 0.985 | locus YHR129C, strain ARP1, stronger effect = lower value 1.01 | locus YHR142W, strain chs7, stronger effect = lower value 0.958 | locus YHR200W, strain rpn10, stronger effect = lower value 0.987 | locus YIL066C, strain RNR3, stronger effect = lower value 1.04 | locus YIL073C, strain SPO22, stronger effect = lower value 0.986 | locus YIL125W, strain kgd1, stronger effect = lower value 0.977 | locus YIR030C, strain dcg1, stronger effect = lower value 1 | locus YJL092W, strain hpr5, stronger effect = lower value 1.01 | locus YJL095W, strain BCK1 (second series), stronger effect = lower value 1 | locus YJL095W, strain BCK1, stronger effect = lower value 1.01 and 1.06 | locus YJL115W, strain asf1, stronger effect = lower value 1.02 | locus YJL129C, strain trk1, stronger effect = lower value 1 | locus YJL134W, strain LCB3, stronger effect = lower value 1.01 | locus YJL154C, strain vps35, stronger effect = lower value 0.991 | locus YJL164C, strain tpk1, stronger effect = lower value 0.975 | locus YJL166W, strain qcr8, stronger effect = lower value 1.01 | locus YJL168C, strain set2, stronger effect = lower value 0.994 | locus YJL187C, strain SWE1 (second series), stronger effect = lower value 1.01 | locus YJR043C, strain POL32, stronger effect = lower value 1.03 | locus YJR066W, strain TOR1, stronger effect = lower value 0.996
